Source: PubChem (The Scripps Research Institute Molecular Screening Center)
Compounds with a hit are over-represented: about 3.5% of the library has one in this group of screens.
FBW7 act = activators of human E3 ligase FBW7 | AlphaScreen FBW7–phospho-cyclin E peptide binding, activator screen | normalized activity (activation), % at 26.1 µM | 650,000 tested, 0.13% active | AID 1259310; in the data active = normalized activity above about 1.9%;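 note: purified mutant Fbw7 with reduced substrate affinity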
MITF primary = human MITF inhibition, primary screen; O75030; AlphaScreen MITF homodimerization, bead proximity signal; inhibition, % at 2.6 µM; 650,000 tested, 0.91% active; AID 1259374; in the data active = inhibition above about 50%;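 note: 0% = vehicle wells with protein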
GPR151 ag = activates the human receptor GPR151; PathHunter beta-arrestin GPR151 cells, luminescence; activation, % at 11.2 µM; Q8TDV0; 650,000 tested, 1% active; in the data active = activation above about 4.9%;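 note: 0% = median of compound wells and 100% = cells with positive control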
Target sequence (Q8TDV0 whole entry, looked up): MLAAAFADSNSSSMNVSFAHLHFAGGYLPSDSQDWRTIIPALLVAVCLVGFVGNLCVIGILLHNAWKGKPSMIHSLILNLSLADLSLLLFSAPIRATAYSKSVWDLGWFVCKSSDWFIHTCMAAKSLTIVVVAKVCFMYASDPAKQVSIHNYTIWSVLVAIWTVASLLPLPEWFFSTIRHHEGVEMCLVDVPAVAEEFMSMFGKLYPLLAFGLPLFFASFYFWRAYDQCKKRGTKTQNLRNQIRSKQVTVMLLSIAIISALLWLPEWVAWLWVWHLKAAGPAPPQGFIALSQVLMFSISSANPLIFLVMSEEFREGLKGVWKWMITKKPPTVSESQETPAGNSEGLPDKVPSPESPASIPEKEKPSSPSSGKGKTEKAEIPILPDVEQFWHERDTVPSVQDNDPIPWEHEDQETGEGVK
TEAD-YAP block = TEAD-YAP interaction inhibition. HEK-TIYL cells, TEAD-Gal4/YAP UAS-luciferase luminescence. inhibition, % at 9.12 µM. 640,000 tested, 1.4% active; in the data active = inhibition above about 32%;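 note: 0% = median of test compound wells and 100% = reference inhibitor wells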
The depositor's hits bear a star.

How did CCN(CC(=O)NCc1ccc(F)cc1)c1ccc(C(N)=O)cc1[N+](=O)[O-] do in these assays?
FBW7 act: 0; MITF primary: -3; GPR151 ag: 0; TEAD-YAP block: -13

How did CCCc1cc(-c2onc(C)c2-c2ccc3c(c2)OCCCO3)c(O)cc1OC do in these assays?
FBW7 act: 0; MITF primary: -15; GPR151 ag: -1; TEAD-YAP block: -23

Results for Cc1cc(N2CCN(c3ncccn3)CC2)nc2ccc(NC(=O)c3ccncc3)cc12 ?
FBW7 act: 0; MITF primary: 6; GPR151 ag: 1; TEAD-YAP block: 48*

What do the screens show for `O=C(O)c1ccccc1NS(=O)(=O)c1ccccc1`?
FBW7 act: 0; MITF primary: -4; GPR151 ag: -1; TEAD-YAP block: -1

How did O=C(CN1C(=O)NC2NC(=O)NC21)NN=C1CCCC1 (stereo not given) do in these assays?
FBW7 act: 0; MITF primary: -3; GPR151 ag: 3; TEAD-YAP block: -9

What do the screens show for `COc1cc(C(=O)NCCOc2cc(C)cc(C)c2)cc(OC)c1OC`?
FBW7 act: 1; MITF primary: 13; GPR151 ag: -1; TEAD-YAP block: 52*

What do the screens show for `COc1ccc(-c2noc(C3CCCN(C(=O)c4c(F)cccc4F)C3)n2)cc1OC` (stereo not given)?
FBW7 act: 0; MITF primary: -10; GPR151 ag: 2; TEAD-YAP block: 9

How did O=C(CN1C(=O)CCc2ccccc21)Nc1nccs1 do in these assays?
FBW7 act: 0; MITF primary: 5; GPR151 ag: -1; TEAD-YAP block: 1

How did CCOC(=O)C1=C(C)N=c2s/c(=C/c3cc([N+](=O)[O-])ccc3N3CCN(C)CC3)c(=O)n2C1c1ccc(Cl)cc1 (stereo not given) do in these assays?
FBW7 act: 0; MITF primary: 1; GPR151 ag: 0; TEAD-YAP block: -4

What do the screens show for `CCCCN(CC)C(=O)CSc1nc2n[nH]c(C)c2c(=N)n1-c1cccc(OC)c1`?
FBW7 act: 1; MITF primary: 25; GPR151 ag: -1; TEAD-YAP block: 24

Results for CN(CC(=O)Nc1ccc(Cl)cc1)C(=O)CCl ?
FBW7 act: 0; MITF primary: -13; GPR151 ag: 0; TEAD-YAP block: 71*

How did CCOC(=O)C1=NN(C(C)=O)C2C(=O)N(c3ccc(C)cc3C)C(=O)C12 (stereo not given) do in these assays?
FBW7 act: 0; MITF primary: -3; GPR151 ag: 1; TEAD-YAP block: 0

What do the screens show for `CCN(CCCN1C(=O)C2C(C(=O)Nc3cc(Cl)cc(Cl)c3)C3C=CC2(O3)C1C(=O)NC1CCCC(C)C1C)Cc1ccccc1` (stereo not given)?
FBW7 act: 0; MITF primary: -5; GPR151 ag: 0; TEAD-YAP block: 4

Results for COc1cc2[nH]c(=S)nc(NCCCN3CCCC3)c2cc1OC ?
FBW7 act: 0; MITF primary: -3; GPR151 ag: 1; TEAD-YAP block: -2

How did O=C(N/N=C\c1cc(Cl)ccc1O)c1cccs1 do in these assays?
FBW7 act: -1; MITF primary: 35; GPR151 ag: 2; TEAD-YAP block: 43*

What do the screens show for `CCC1CCCCN1S(=O)(=O)c1ccc(OC)cc1` (stereo not given)?
FBW7 act: 0; MITF primary: 4; GPR151 ag: 0; TEAD-YAP block: 7

Results for CCCCNCC(=O)NN(c1ccccc1)c1ccccc1 ?
FBW7 act: 0; MITF primary: 29; GPR151 ag: 0; TEAD-YAP block: -7

How did Cc1ccc(C(C(=O)Nc2ccc3c(c2)OCCO3)N(C)C(=O)CCc2cc(C(C)(C)C)c(O)c(C(C)(C)C)c2)cc1 (stereo not given) do in these assays?
FBW7 act: 0; MITF primary: -1; GPR151 ag: 0; TEAD-YAP block: -28

Results for CN1CCN(C(=O)c2ccc(-c3nc(NC4CC4)c4ncn(-c5ccsc5)c4n3)cc2)CC1 ?
FBW7 act: 0; MITF primary: 2; GPR151 ag: 0; TEAD-YAP block: 49*

What do the screens show for `O=C(Nc1ccc([N+](=O)[O-])cc1Br)c1ccccc1O`?
FBW7 act: 0; MITF primary: 10; GPR151 ag: -2; TEAD-YAP block: 78*

What do the screens show for `COc1ccccc1C(=O)O/N=C(\N)c1ccccn1`?
FBW7 act: 0; MITF primary: 1; GPR151 ag: -8; TEAD-YAP block: 38*

Results for Cc1cc(C(=O)COc2ncnc3sccc23)c(C)n1CC1COc2ccccc2O1 (stereo not given) ?
FBW7 act: 0; MITF primary: 14; GPR151 ag: -1; TEAD-YAP block: 5

What do the screens show for `O=C(O)CCc1ccc(-c2cnn3c(NCc4ccco4)ccnc23)cc1`?
FBW7 act: 1; MITF primary: 19; GPR151 ag: -4; TEAD-YAP block: 33*

Results for COc1cccc(/C=C(/C#N)c2nc(C3CC3)cs2)c1 ?
FBW7 act: 3.5*; MITF primary: -1; GPR151 ag: -1; TEAD-YAP block: -56
